test system: HepG2; assay: GSK_TCMDC: Percent inhibition of human HepG2 cell line. Test compounds present at 10uM.; format: functional

Row | SMILES | Inhibition
1 | O=C(C=Cc1cn(-c2ccccc2)nc1-c1cccs1)N1CCN(c2ccncc2)CC1 | 31%
2 | O=C(/C=C/c1ccc(Cl)c(Cl)c1)NCCCCCN1CCCC(C(=O)Nc2ccc(Cl)c(Cl)c2)C1 (stereo not drawn) | 53%
3 | CCCNC(=O)C1CCN(C(c2ccc(Cl)cc2)c2ccc(Cl)cc2)CC1 | 7%
